# Source: PubChem BioAssay
# An excerpt weighted towards active compounds, which were near 2.4% of everything screened.
# Pol eta inh = inhibitors of human DNA polymerase eta. Q9Y253. recombinant Pol eta, fluorescent DNA replication assay. Potency, µM (titrated, usually from 114 µM), without a hit: at the top dose activity change, negative = inhibition, most hits filed as inhibitors. 1.2% of 390,000 active. AID 588591; further: on the % scale 0 is the no-effect control and ±100 the full control effect
#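 Pol eta (10 nM) was preincubated with compounds for 15 min at room temperature, after which fluorescent replication substrate (50 nM final) was added to start the reaction. Fluorescence was read kinetically at 0 and 10 min.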
# POLI inh = DNA polymerase iota (human) inhibition | Pol iota fluorescent replication assay, 10 min | Potency, µM (doses to about 115 µM), inactives show at the top dose activity, negative = inhibition, actives largely listed as inhibitors | 1% of 390,000 active | AID 588590
#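 Pol iota at 10 nM preincubated 15 min with compounds at room temperature; reaction started with fluorescent substrate, 50 nM final. Fluorescence read kinetically at 0 and 10 min; buffer-only wells as negative control.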
# POLB inh = DNA polymerase beta (human) inhibition; Potency, µM (series often up to 114 µM), inactives show at the highest dose activity change, negative = inhibition, hits mostly inhibitors; Pol beta primer extension/strand displacement, fluorescence kinetic; AID 485314; P06746; 1.3% of 340,000 active; further: on the % scale 0 is the no-effect control and ±100 the full control effect
#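 Homogeneous kinetic assay of primer extension and strand displacement by 10 nM Pol beta, preincubated 15 min at room temperature with compound before 50 nM substrate (final) was added. Read at 0 and 10 min; four-parameter Hill fit.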
# WRN inhibitor = blocks human WRN helicase | Q14191 | WRN helicase unwinding, fluorescent forked duplex, kinetic | Potency, µM (titrated, usually from 114 µM), for the others: top-dose activity change, negative = inhibition, usual class: inhibitors | 0.46% of 360,000 active | AID 651768; further: on the % scale 0 is the no-effect control and ±100 the full control effect; nearly all actives have a fitted effect of over 55% in size
#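 Kinetic red-fluorescence monitoring (525/598 nm) tracks WRN helicase activity after 100 nM fluorophore-quencher forked duplex and 2 mM ATP are added to 20 nM enzyme pretreated 15 min at room temperature with compound.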
# FEN1 inh = inhibitors of human flap endonuclease 1 | P39748 | Recombinant FEN1 flap cleavage, fluorescence, 15 min | Potency, µM (doses to about 114 µM), for inactives: at the highest dose activity change, negative = inhibition, actives largely listed as inhibitors | 0.35% of 390,000 active | AID 588795; further: on the % scale 0 is the no-effect control and ±100 the full control effect; nearly all actives have a fitted effect of over 65% in size
#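 Quantitative HTS format: each compound was titrated, incubated with 10 nM nuclease for 15 min at room temperature, then challenged with flap substrate at 50 nM final. Signal change over 15 min gave concentration–effect curves.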
# Pol kappa inh = inhibitors of human DNA polymerase kappa; Potency, µM (titrated, usually from 107 µM), inactives show at the highest dose activity, negative = inhibition, most hits filed as inhibitors; 0.53% of 400,000 active; purified Pol kappa, fluorescent DNA synthesis assay, 10 min; further: on the % scale 0 is the no-effect control and ±100 the full control effect
# Target sequence (Q9UBT6 whole entry, looked up): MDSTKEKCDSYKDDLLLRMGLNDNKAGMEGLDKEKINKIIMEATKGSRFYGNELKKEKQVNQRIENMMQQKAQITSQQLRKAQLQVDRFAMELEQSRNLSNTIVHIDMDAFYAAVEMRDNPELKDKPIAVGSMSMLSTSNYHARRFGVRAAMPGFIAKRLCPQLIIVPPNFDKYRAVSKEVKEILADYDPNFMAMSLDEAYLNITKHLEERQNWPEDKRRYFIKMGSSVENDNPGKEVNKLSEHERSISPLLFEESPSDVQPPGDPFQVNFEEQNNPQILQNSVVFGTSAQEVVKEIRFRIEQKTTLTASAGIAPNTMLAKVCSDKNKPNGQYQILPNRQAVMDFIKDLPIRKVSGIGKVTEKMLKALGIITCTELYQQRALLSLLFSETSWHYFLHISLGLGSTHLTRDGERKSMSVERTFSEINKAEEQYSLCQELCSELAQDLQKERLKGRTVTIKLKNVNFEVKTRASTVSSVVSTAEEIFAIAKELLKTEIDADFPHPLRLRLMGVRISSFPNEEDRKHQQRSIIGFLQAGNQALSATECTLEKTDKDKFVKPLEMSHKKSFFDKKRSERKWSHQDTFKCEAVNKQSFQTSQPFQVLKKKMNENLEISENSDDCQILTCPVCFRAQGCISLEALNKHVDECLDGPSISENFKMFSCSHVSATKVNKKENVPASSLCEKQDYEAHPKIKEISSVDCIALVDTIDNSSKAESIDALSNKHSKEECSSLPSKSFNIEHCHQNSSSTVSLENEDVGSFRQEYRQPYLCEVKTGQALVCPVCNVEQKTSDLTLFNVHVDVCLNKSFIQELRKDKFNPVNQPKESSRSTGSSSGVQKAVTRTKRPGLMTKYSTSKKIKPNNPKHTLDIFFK
#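 Fluorescent qHTS in 1536-well format: enzyme (10 nM) and compound sat 15 min at room temperature before 50 nM substrate (final) was added. Signal taken at 0 and 10 min; no-enzyme buffer wells were negative controls.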
# * hit, by the source's call; ? = inconclusive; nt = no result shown; [ ] = another dose, or the depositor's remark. The call rests on the fitted dose curve; in most records, active means well fitted curve in the direction sought with a large enough effect; inconclusive means small, poorly fitted or top-dose-only effect, or another doubt; inactive means no such curve, though single readings can be large; an effect the other way counts as inactive or inconclusive. Potency means the concentration at half of the fitted maximal effect.
SMILES,Pol eta inh,POLI inh,POLB inh,WRN inhibitor,FEN1 inh,Pol kappa inh
COCCN(CC(=O)Nc1cccc(C)c1C)C(=O)c1cc2c(s1)CCC2,?,89.1µM*,nt,1.4%[11.6 µM],7.0%,?
O=C(Nc1nnc(SCCC2OCCO2)s1)C1CC(=O)N(c2ccc(F)cc2)C1 (configuration not stated),20µM*,?,44.7µM*,?,6.5%,-41.6%
CC(C)C[C@H](NC(=O)[C@H](CC(C)C)NC(=O)[C@@H](Cc1c[nH]c2ccccc12)NC(=O)[C@H](Cc1ccccc1)NC(=O)[C@@H](Cc1c[nH]c2ccccc12)NC(=O)[C@H](CCC(N)=O)NC(=O)[C@H](CCC(N)=O)NC(=O)[C@@H]1CCCN1C(=O)[C@H](CCCCN)NC(=O)[C@@H]1CCCN1C(=O)[C@H](N)CCCN=C(N)N)C(N)=O,nt,nt,nt,nt,nt,17.3%[60.1 µM]
O=C(CSc1nc(-c2ccco2)nc2cc(=O)[nH]n12)Nc1ccc(F)cc1,1.6%,?,39.8µM*,nt,16.2%,-17.3%
COC(=O)c1ccc(NC(=O)COc2ccccc2C(=O)Nc2ccccc2)cc1,nt,-29.1%,nt,nt,-13.4%,5.5%
O=c1c2c3nc4ccccc4nc3n(/N=C/c3ccco3)c2ncn1CCC1=CCCCC1,?,22.4µM*,28.2µM*,?,7.0%,?
O=S(=O)(Nc1nc2n(n1)C(c1ccc(F)cc1)C=C(c1ccc(Cl)cc1)N2)c1ccccc1 (configuration not stated),89.1µM*,33.5%,8.3%,nt,9.3%,-1.5%
O=C(/C=C/c1ccco1)NCCc1ccc(F)cc1,?,20µM*,25.1µM*,-23.4%,-0.5%,-40.5%
O=Cc1ccc(I)cc1,nt,-5.6%,nt,nt,-9.3%,-6.7%
Cc1c(-c2cccc(NC(=O)Nc3ccccc3)c2)nc2ncccn12,0.4%,?,-0.7%,nt,?,-3.2%[60.1 µM]
O=C(Nc1ccccc1F)c1ccc(Cn2nc(N3CCN(c4ccccc4)CC3)ccc2=O)o1,-7.1%,18.4%,-20.4%,nt,1.5%,-10.3%
COc1cc(/C=C/c2nc3ccccc3s2)cc(OC)c1O,?,152.3%,22.4µM*,-6.7%,?,-17.2%
CO/N=C(/C(=O)N[C@@H]1C(=O)N2C(C(=O)O)=C(CSC(=O)c3ccco3)CSC12)c1csc(N)n1 (some centres not stated),nt,nt,nt,nt,nt,0.2%[19.4 µM]
CCN(CC)CCCNc1ncnc2ccccc12,-18.2%,20.8%,1.9%,-6.8%,-13.2%,-11.5%
O=C(C[N+]12CCCc3cccc(c31)CCC2)c1ccc2ccccc2c1,nt,95.3%,nt,nt,?,-9.9%
CC(=O)N1c2ccc(S(=O)(=O)Nc3ccc(Cl)cc3C)cc2CC1C (configuration not stated),-6.8%,-24.2%,15.0%,nt,-19.5%,-14.1%[60.1 µM]
O=c1c(O[C@@H]2O[C@H](CO)C(O)C2O)c(-c2ccc(O)c(O)c2)oc2cc(O)cc(O)c12 (some centres not stated),?,35.5µM*,nt,-22.3%,?,25.1µM*
Cc1nc(NCC(=O)c2c[nH]c3ccccc23)sc1C,nt,0.2%,nt,nt,-14.1%,-11.3%
Cc1cccc(C)c1NC(=O)CSc1nnc(-c2ccco2)c(-c2ccco2)n1,3.55µM*,?,3.16µM*,35.5µM*,79.4µM*,28.2µM*
COc1ccc(NC(=O)CN(C)CC(=O)Nc2cccc(F)c2)cc1S(=O)(=O)N1CCCCC1,-14.7%,-19.3%,nt,50.1µM*,10.7%,-11.3%
COc1ccc(-n2ncc3c(N4CCC(C(N)=O)CC4)ncnc32)cc1,-23.1%,0.9%,?,8.8%,-5.5%,-11.2%
COc1cc(OC)c(/C=C/c2ccc3ccccc3[n+]2[O-])c(OC)c1,nt,17.5%,nt,nt,-7.5%,-17.5%
COc1cc(/C=N/NC(=O)c2cc(-c3ccc4c(c3)OCO4)n[nH]2)ccc1O,?,?,8.91µM*,-8.3%[11.6 µM],-9.6%,79.4µM*
Cc1cccc(C)c1NC(=O)CSCC(=O)c1ccc(O)c(O)c1,?,20µM*,-25.6%,?,-6.9%,-40.2%
COc1ccc2c(c1)cc1c(=O)n(CC(=O)NCCc3ccccc3)nc(C)n12,-3.8%,-3.8%,1.1%,nt,-3.8%,-6.0%
SMILES,Pol eta inh,POLI inh,POLB inh,WRN inhibitor,FEN1 inh,Pol kappa inh
COC(=O)CCC(=O)OC1(C)C(=O)C2=CN(C3CC3)C(c3ccc(OC)cc3)=CC2=C(Br)C1=O (configuration not stated),79.4µM*,?,nt,-8.0%,-1.6%,-23.7%
NS(=O)(=O)c1ccc(-c2ccc(C=C3C(=O)c4ccccc4C3=O)o2)cc1,-1.7%,?,24.8%,-5.8%,7.0%,5.4%
Cc1ncc(C(O)c2ccc(N(C)C)cc2)n1Cc1ccccc1 (configuration not stated),-1.6%,nt,nt,3.6%,nt,nt
COc1ccccc1-c1nnc2sc(COc3ccc(Cl)cc3Cl)nn12,-10.0%,-15.2%,56.2µM*,-10.3%,-23.7%,-24.7%
O=C(O)c1ccccc1NS(=O)(=O)c1cccc(C(F)(F)F)c1,3.1%,-1.0%,-25.0%,-9.0%,0.3%,-7.4%
CN1CCCc2cc(/C=C/c3ccnc4ccccc34)ccc21,nt,11.3%,nt,nt,?,0.8%
Fc1ccc(Nc2nc(-c3ccncc3)cs2)cc1,5.0%,85.8%,10µM*,-7.1%,1.1%,-19.1%
CCCCNS(=O)(=O)c1ccc2nc(SCC(=O)c3ccc(C#N)cc3)[nH]c2c1,?,-2.1%,39.8µM*,?,?,1.4%
C/C(=N\Nc1ccc(Cl)c(C(=O)O)c1)c1ccc(N2CCOCC2)cc1,28.2µM*,?,-8.5%,-20.7%,-3.6%,?
Cc1cccc(CNC(=O)CN2C(=O)CCn3nc(-c4cn(C)c5ccccc45)cc32)c1,-5.2%,?,17.8µM*,nt,3.9%,-9.7%[60.1 µM]
CN(c1ccc(/C=C/c2ccccc2)cc1)P1(=O)NCCCO1 (configuration not stated),nt,24.4%,nt,nt,-12.9%,-20.3%
